# Unmarked numbers belong to inactive results.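 The calls were made as follows: active = response relative to DMSO over 150%; inconclusive = yeast strain with under 70 recorded events; inactive = the rest.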
# Assay: yeast AGP1-GFP fluorescence change, single-dose confirmation – cell-based, flow cytometry, S. cerevisiae, cherry pick set 3 (AID 504334);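 also: median GFP fluorescence per well by flow cytometry over the all cells gate; ratio of sample to mean DMSO control signal so DMSO = 100% not 0%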
# Settings: S. cerevisiae AGP1-GFP strain, 3 h, at 10 µM, active compounds read high
row,Structure (SMILES),percent response vs DMSO
1,Nc1nc(NCCOCCO)nc(Nc2cccc(F)c2)c1[N+](=O)[O-],98.1%
2,COCCNc1nc(N)c([N+](=O)[O-])c(Nc2ccc(F)cc2)n1,101%
3,COc1ccccc1Nc1nc(NCCC(C)C)nc(N)c1[N+](=O)[O-],104%
4,O=c1cc(C(F)(F)F)[nH]c2c(OC(F)(F)F)cccc12,99.4%
5,CNc1nc(N)c([N+](=O)[O-])c(Nc2ccccc2OC)n1,89.8%
6,C=CCNc1ncnc2ccccc12,102%
7,Cc1ccc(Nc2nc(N)[nH]c(=O)c2N=O)cc1,101%
8,C/C(=C\C(=O)c1ccccc1)Nc1cccc(O)c1,97.1%
9,Cn1c(NCCCO)nc2c(c1=O)C1(CCCCC1)Cc1ccccc1-2,104%
10,CC(=O)Nc1ccc(-c2nc3cc(Cl)ccc3o2)cc1,96.1%
11,O=C1c2ccccc2C(=O)c2c1cccc2N(CCO)CCO,98.8%
12,COc1ccc(Nc2nc(NN)nc(C)c2[N+](=O)[O-])cc1,94.1%
13,O=C(O)CCS(=O)(=O)c1nc(-c2cccs2)cc(C(F)(F)F)n1,111%
14,OCc1ccnc2c(O)cccc12,100%
15,Cc1nc(Nc2ccc(Cl)cc2)c(C#N)c(=O)[nH]1,101%
16,CCCC(=O)Nn1cnc2c(c1=O)C1(CCCC1)Cc1ccccc1-2,101%
17,COc1cc(=O)n(C)c2c(O)cccc12,98.1%
18,O=C(N/N=C/c1ccccc1)c1cccc2ccccc12,101%
